# Screening data deposited in PubChem by several laboratories.
# LGR2 inh = Drosophila LGR2 receptor signaling inhibition; HEK293 LGR2, CRE-luciferase, bursicon-stimulated, 4 h; inhibition, % at 9.99 µM; 380,000 tested, 0.35% active; AID 720647;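 active means drop in luminescence signal, shown as inhibition above about 50% in the replicate tests, limit read from the data, passing the limit was not always enough; inconclusive means probably only some replicates passing the limit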;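 further: agonist challenge used bursicon conditioned medium at about half maximal strength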
# TWEAK Fn14 block = blocks TWEAK-Fn14 interaction in a reporter cell assay. 360,000 tested, 2% active. TWEAK-stimulated Fn14 reporter cells, luciferase luminescence, 8 h. inhibition, % at 10 µM. AID 1159606; in the data active means inhibition above about 50%
# TROY NFkB inh = blocks TROY-dependent signaling in reporter cells; 360,000 tested, 0.98% active; Q293 LMP1-TROYcd NF-kB luciferase reporter, 4 h; AID 1347056; inhibition, % at 10 µM;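 active means compounds whose plate-normalised and pattern-corrected inhibition of the luciferase reporter signal at the single screening dose is 50% or more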
# EWS-Fli block = EWS/Fli transcriptional activity inhibition. A673 NR0B1-luciferase reporter, viability-normalised. inhibition, % at 12.6 µM. 350,000 tested, 0.67% active. AID 651661;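 active means mean inhibition of at least 50% after viability correction, with every replicate also passing that limit; inconclusive means mean reaches 50% but only one of two replicates passes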;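 further: firefly luciferase signal divided by Alamar Blue viability fluorescence both relative to DMSO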
# LMP1 NFkB inh = Epstein-Barr LMP1 NF-kappaB reporter inhibition. AID 504558. inhibition, % at 12.5 µM. 350,000 tested, 0.69% active. LMP1-induced NF-kappaB luciferase reporter cells, luminescence; in the data active means inhibition above about 41%; inconclusive means no clear call, values can overlap the other calls;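 further: 0% = neutral control wells and 100% = reference inhibitor control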
# PAX8 reporter = inhibitors of PAX8 transcriptional activity in RMG-I cells | inhibition, % at 12.6 µM | 360,000 tested, 1.2% active | RMG-I TPO-luciferase reporter, SteadyGlo, 24 h;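 active means mean replicate inhibition at least 60% with every replicate also reaching 60%; inconclusive means only one of the two criteria is met; inactive means mean below 60% and not all replicates reaching 60%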;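 further: luciferase light reporting Pax8 driven TPO promoter activity; plate controls were median of neutral control wells for no effect and mitoxantrone controls for full effect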
# * marks the source's active call; other numbers are inactive results; ? = inconclusive; . = no result given. Only some compounds are listed: those with a hit (about 3.1% of all), similar ones and a draw of the others.
SMILES,LGR2 inh,TWEAK Fn14 block,TROY NFkB inh,EWS-Fli block,LMP1 NFkB inh,PAX8 reporter
C[C@@H]1CN([C@H](C)CO)C(=O)c2cc(/C=C/c3ccccc3)cnc2O[C@H]1CN(C)C,-7,.,.,-13,.,.
NC(=O)COC(=O)c1cccc2c1-c1ccccc1C2=O,4,-8,-7,7,-2,9
COc1ccc(NC(=O)Nc2ccc3c(c2)C(=O)N([C@@H](C)CO)C[C@@H](C)[C@@H](CN(C)C(=O)Nc2ccc4c(c2)OCO4)OCCCC[C@@H](C)O3)cc1,-7,.,.,-4,.,-5
Brc1ccc(-c2csc(N3CCOCC3)n2)cc1,-27,-3,-39,-68,-42,-212
C[C@H]1CN([C@@H](C)CO)C(=O)c2cccc(NC(=O)C3CCOCC3)c2O[C@@H]1CN(C)Cc1ccncc1,-7,.,.,-2,.,-2
CCC(=O)Nc1cccc(SC)c1,-21,99*,-17,.,-3,-16
C[C@@H]1CN([C@@H](C)CO)C(=O)c2c(c3ccccc3n2C)-c2ccccc2CO[C@H]1CN(C)C(=O)Nc1ccc2c(c1)OCO2,-5,.,.,-12,.,97*
Cc1c(NC(=O)/C(=C\c2ccccc2)NC(=O)c2ccccc2)c(=O)n(-c2ccccc2)n1C,.,94*,-9,.,0,-4
COc1ccc(S(=O)(=O)N(C)C[C@H]2Oc3ccc(NC(=O)Nc4cccc5ccccc45)cc3CC(=O)N([C@H](C)CO)C[C@@H]2C)cc1,14,.,.,-1,.,.
COc1ccc(NC(=O)Nc2ccc3c(c2)C(=O)N([C@@H](C)CO)C[C@@H](C)[C@@H](CN(C)Cc2ccc(C(F)(F)F)cc2)OCCCC[C@@H](C)O3)cc1,17,.,.,-1,.,84*
CCCCNc1c(-c2cccc(-c3ccc(OC)cc3)c2)nc2ccc(C)cn12,68*,0,32,9,7,5
CO[C@@H]1CN(C)C(=O)c2cc(NC(=O)Cc3ccccc3)ccc2OC[C@H](C)N(C(C)=O)C[C@H]1C,3,.,.,2,.,1
COc1cc(OC)c(C(=O)/C=C/c2ccccc2)c(O)c1O,-4,64*,19,3,-1,.
O=C(OCC(=O)N1CCN(C(=O)c2ccco2)CC1)c1cc(-c2ccc(F)cc2)nc2ccccc12,.,52*,2,.,5,.
CS(=O)(=O)c1ccc(C(=O)OCC(=O)NC(=O)C2CCCCC2)cc1[N+](=O)[O-],60*,73*,51*,19,-3,56
CCn1cc(C(=O)NCc2ccc3c(c2)OCO3)c(=O)c2cc(F)c(N3CCN(C(=O)c4ccco4)CC3)cc21,.,54*,40,.,21,.
COc1ccc(CCC(=O)NNC(=S)NCc2ccc(F)cc2)cc1,2,18,-5,-3,-8,11
C=CC[C@H](CC(=O)N(CCO)Cc1ccccc1)C(=O)N[C@@H](COC(=O)[C@@H](CC=C)CC(=O)OC(C)(C)C)Cc1c[nH]c2ccccc12,25,36,0,3,2,45
O=C(CC1CC1)N1CC2(C1)[C@H](c1ccccc1)[C@H](CO)N2C(=O)C1CCOCC1,-10,.,.,1,.,.
C[C@@H]1CN([C@H](C)CO)C(=O)c2cc(NC(=O)Nc3ccc(C(F)(F)F)cc3)ccc2O[C@@H](C)CCCCO[C@H]1CN(C)S(=O)(=O)c1ccc(Cl)cc1,18,.,.,-10,.,88*
Cc1occc1C(=O)NC(C)CCc1ccccc1 (stereo unspecified),.,52*,.,.,-4,.
N#CCCn1ccc(NC(=O)c2ccc(Cl)cc2)n1,.,67*,.,.,0,.
COc1ccc(S(=O)(=O)Nc2ccc3c(c2)C(=O)N([C@H](C)CO)C[C@H](C)[C@@H](CN(C)C(=O)c2ccccc2)OCCCC[C@H](C)O3)cc1,-5,.,.,-15,.,3
CCC(=O)N1CCN(c2ccc(NC(=O)c3cc4ccccc4o3)cc2Cl)CC1,.,93*,66*,.,27,.
C[C@H](CO)N1C[C@H](C)[C@H](CN(C)Cc2ccccc2)Oc2ccc(NS(=O)(=O)c3cn(C)cn3)cc2C1=O,-3,.,.,-7,.,-3
COc1cccc(NC(=O)CNS(=O)(=O)c2ccc(Cl)cc2)c1,.,0,-13,.,3,.
C[C@@H]1CCCCO[C@H](CN(C)S(=O)(=O)c2ccccc2)[C@@H](C)CN([C@@H](C)CO)C(=O)c2cc(NC(=O)Nc3ccc(F)cc3)ccc2O1,7,.,.,0,.,-9
O=C1NC(=S)N/C1=C/c1cccnc1,6,53*,30,5,-1,-55
COc1ccc(CC(=O)Nc2ccc(-c3nnc(-c4ccccc4)o3)cc2)cc1OC,2,-1,-29,-48,-10,.
COc1ccc(C2(O)CCN(CC(=O)Nc3nc(-c4ccccc4)cs3)CC2)cc1,42,83*,46,4,4,1
